Source: PubChem BioAssay AID463173 (ICCB-Longwood Screening Facility, Harvard Medical School, 2010)
Hit rate of the full screen: of about 52,000 compounds, about 1,700 (3.3%) were called active. This is one part of a sample in which actives are shown more often than they occur. No stated cut-off is given here; in the data, active means survival mostly below about 52% (no sharp cut-off); inactive means mostly above about 56%.

Test system: Wild type
Test: S. aureus survival, RN4220 and DeltatarO strains – OD600, teichoic acid synthesis inhibitors, primary screen (AID 463173)
Conditions: S. aureus RN4220 wild type/DeltatarO growth, OD600, 18 h, active compounds read low, screened at 18.75 µg/mL (by protocol)

Row | Structure (SMILES) | survival
1 | CCOC(=O)CCc1c(C)nc2cc(-c3cc(OC)cc(OC)c3)[nH]n2c1=O | 74% (inactive)
2 | Cc1cccc(-c2nc3ccccc3o2)c1 | 119% (inactive)
3 | Cc1ccc(Nc2nc3ccccc3nc2-n2nc(C)cc2C)c(Cl)c1 | 88% (inactive)
4 | Cc1ccc(CNS(=O)(=O)c2ccc(C(=O)N(C)C)s2)cc1 | -6% (active)
5 | CC1CCN(C(=O)CS(=O)(=O)Cc2ccccc2)CC1 | 102% (inactive)
6 | O=C(Cc1ccccc1)Nc1sc2c(c1C(=O)Nc1cccc(Cl)c1)CCCCC2 | 91% (inactive)
7 | Cc1ccc(NC(=O)N2CC3CCCN3c3ccccc32)cc1C (stereo not given) | -2% (active)
8 | O=C(CSc1nnc2[nH]c(=O)cc(-c3ccccc3)n12)Nc1ccc(F)cc1F | 94% (inactive)
9 | O=C(Cn1nc(-c2ccc(Cl)cc2)c2ccccc2c1=O)Nc1cccc(C(F)(F)F)c1 | 71% (inactive)
10 | COc1ccc(-n2c(SCC(=O)Nc3ccc4c(c3)OCO4)nc3c([nH]c4ccccc43)c2=O)cc1 | 81% (inactive)
11 | CCc1ccccc1NC(=O)c1cc2sc(Cl)cc2n1CC | 90% (inactive)
12 | O=C(CSc1ncc2c(n1)-c1ccccc1N(Cc1ccc(F)cc1)S2(=O)=O)NCc1ccccc1 | 76% (inactive)
13 | CC(C)(Oc1ccc(Cl)cc1)C(=O)Nc1ccc(-c2nc3ncccc3o2)cc1 | 74% (inactive)
14 | CCCOc1ccc(CNC(=O)c2ccc(-n3c(C)cc4c3CCC(C)C4)cc2)cc1 (stereo not given) | 113% (inactive)
15 | CCCCC(=O)OC1=C(C(=O)c2ccccc2)N(CC)S(=O)(=O)c2ccccc21 | 71% (inactive)
16 | Cc1nc2nc(C)c(NS(=O)(=O)c3ccc(F)cc3)c(=O)n2[nH]1 | 81% (inactive)
17 | CCCCCSc1nnc(-c2ccc(Br)cc2)o1 | -1% (active)
18 | Cc1ccc2nc(-c3ccccn3)c(Nc3ccccc3C)n2c1 | 18% (active)
19 | O=C(NCC(c1cccnc1)N1CCc2ccccc2C1)C(=O)Nc1cccc(Cl)c1 (stereo not given) | 47% (inactive)
20 | O=S(=O)(Nc1ccc(Br)cc1F)c1ccc2nc(-c3ccccc3)[nH]c2c1 | 71% (inactive)
21 | CC1CCCCN1CCCNC(=O)c1cc(Sc2cccc(Cl)c2)nc2ccccc12 (stereo not given) | 54% (inactive)
22 | COc1ccc(NC(=O)c2ccco2)cc1NC(=O)c1cc(Cl)ccc1OC | 65% (inactive)
23 | O=C(CSc1nc2c([nH]c3ccccc32)c(=O)n1-c1ccccc1F)Nc1cccc(C(F)(F)F)c1 | 71% (inactive)

Row | Structure (SMILES) | survival
24 | Cc1ccc(NC(=O)Cn2cc(C(=O)C3CCCCC3)c3ccccc32)cc1 | 87% (inactive)
25 | Cc1cc(C)c(S(=O)(=O)N2CCN(Cc3nc4ccc(C)cc4o3)CC2)c(C)c1 | 73% (inactive)
26 | COc1ccc(OC)c(C2Nc3c(C)cc(C)cc3-c3cc(C)nn32)c1 (stereo not given) | -14% (active)
27 | CCn1c(CNC(=O)c2ccc(OC)cc2)nnc1SCC(=O)Nc1ccc(C)cc1 | 125% (inactive)
28 | CC(=O)Nc1cc(C(=O)NCc2ccc(C)cc2)ccc1S(=O)(=O)c1ccc(Cl)cc1 | 85% (inactive)
29 | Cc1ccc(-n2nc3c(=O)n(C(C)C(=O)NCc4ccc(OC(C)C)cc4)nc(C)c3c2C)cc1 (stereo not given) | 93% (inactive)
30 | COC(=O)c1sc(-c2ccccc2)cc1NC(=O)Nc1ccc(F)cc1 | 13% (active)
31 | Cc1ccc(CSc2nnc(-c3ccc(O)cc3)o2)cc1 | 108% (inactive)
32 | Oc1cccc(C(Nc2ccccn2)c2ccc3cccnc3c2O)c1Cl (stereo not given) | 76% (inactive)
33 | Cc1ccccc1CN1c2ccccc2S(=O)(=O)c2ccccc21 | 73% (inactive)
34 | CC(C)c1ccc(Nc2c(-c3ccccn3)nc3ccccn23)cc1 | -21% (active)
35 | COC(=O)c1sccc1S(=O)(=O)N(CC(=O)Nc1cc(F)ccc1F)c1ccc(C)c(C)c1 | 133% (inactive)
36 | Cc1ccc(N(C)C(=O)c2noc3c2CCCCC3)cc1C | 73% (inactive)
37 | Cc1ccc(N2CCN(C(=O)c3cn(C)c4ccc(S(=O)(=O)N5CCCC5)cc4c3=O)CC2C)cc1 (stereo not given) | 134% (inactive)
38 | CCc1ccccc1N1CC(c2nc3ccccc3n2CCCCOc2ccccc2)CC1=O (stereo not given) | 19% (active)
39 | COc1ccc(-c2nc(CCNC(=O)Cc3ccc(F)cc3)cs2)cc1 | 134% (inactive)
40 | CC1=Nc2cc(C(=O)N3CCC(C)CC3)ccc2Sc2ccc(Cl)cc21 | 81% (inactive)
41 | COc1cc(C(=O)N(CCCN(C)C)c2nc3c(OC)cccc3s2)cc(OC)c1OC | 124% (inactive)
42 | CCC1=NN(C(=O)Cc2ccccc2)C(O)(c2ccccc2)C1 (stereo not given) | 107% (inactive)
43 | CN(Cc1ccccc1)C(=O)COc1ccc(S(=O)(=O)N2CCCC2)cc1 | 121% (inactive)
44 | COc1ccc(CNC(=O)c2cccc(N3CCCS3(=O)=O)c2)cc1OC | 63% (inactive)
45 | Cc1ccc2[nH]c3c(=O)n(CC(=O)NC(C)C)ncc3c2c1 | 1% (active)
